# Experimental data taken from publication PMC7862700, “An all-to-all approach to the identification of sequence-specific readers for epigenetic DNA modifications on cytosine”.
# What was measured:
# Experiment in all cases: DAPPL (digital affinity profiling via proximity ligation, sequencing); 10 mM Tris-HCl pH 7.5, 50 mM NaCl, 1 mM DTT, 4% glycerol, room temperature, 30 min; GST-TFs on glutathione beads, 16-mer random dsDNA library, 0.1% formaldehyde crosslink after washing; high values mean tight binding
# Settings in all cases: protein: recombinant; tags: N-terminal GST; dsDNA, one strand shown
# ELK1 = target: T1, ELK1 (Homo sapiens, UniProt P19419 1-428)
# T1 sequence: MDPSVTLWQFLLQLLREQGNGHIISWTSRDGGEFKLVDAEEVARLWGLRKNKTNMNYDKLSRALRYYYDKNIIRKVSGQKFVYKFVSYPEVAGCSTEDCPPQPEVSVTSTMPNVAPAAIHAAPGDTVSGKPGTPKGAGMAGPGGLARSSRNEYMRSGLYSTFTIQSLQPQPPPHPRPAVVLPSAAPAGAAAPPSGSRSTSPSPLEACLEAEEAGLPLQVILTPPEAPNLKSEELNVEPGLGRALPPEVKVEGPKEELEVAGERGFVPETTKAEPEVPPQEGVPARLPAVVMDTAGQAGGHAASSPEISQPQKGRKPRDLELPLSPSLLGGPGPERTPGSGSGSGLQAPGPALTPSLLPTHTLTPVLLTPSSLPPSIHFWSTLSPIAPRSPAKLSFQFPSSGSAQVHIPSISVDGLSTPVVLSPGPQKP
# How it was run: (§1)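 Human transcription factors were made in yeast as GST fusions, captured on glutathione beads and barcoded with DNA. With a tag-only sample included, the pool was incubated with 200 nmole of a random double-stranded 16-mer DNA library in Tris/NaCl/DTT/glycerol buffer at room temperature for 30 min, then crosslinked with 0.1% formaldehyde after washing, ligated by proximity, amplified and sequenced. For binding signal, each hexamer's read frequency for a factor is divided by its frequency for the tag-only sample.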
# GABPA = target: T2, GABPA (Homo sapiens, UniProt Q06546 1-454)
# T2 sequence: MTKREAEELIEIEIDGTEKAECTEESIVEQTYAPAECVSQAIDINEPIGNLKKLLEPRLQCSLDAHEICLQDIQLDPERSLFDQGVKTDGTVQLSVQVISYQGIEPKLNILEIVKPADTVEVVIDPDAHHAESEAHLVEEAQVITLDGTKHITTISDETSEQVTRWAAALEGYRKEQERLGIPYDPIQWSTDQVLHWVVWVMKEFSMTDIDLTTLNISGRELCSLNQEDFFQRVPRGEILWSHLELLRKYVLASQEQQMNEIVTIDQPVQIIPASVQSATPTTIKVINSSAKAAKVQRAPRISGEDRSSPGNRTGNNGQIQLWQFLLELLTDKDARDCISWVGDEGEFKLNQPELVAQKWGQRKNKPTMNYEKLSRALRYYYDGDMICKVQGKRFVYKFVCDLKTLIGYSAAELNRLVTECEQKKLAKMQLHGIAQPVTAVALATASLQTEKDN
# How it was run: as §1
# ERG = target: T3, ERG (Homo sapiens, UniProt P11308 1-479)
# T3 sequence: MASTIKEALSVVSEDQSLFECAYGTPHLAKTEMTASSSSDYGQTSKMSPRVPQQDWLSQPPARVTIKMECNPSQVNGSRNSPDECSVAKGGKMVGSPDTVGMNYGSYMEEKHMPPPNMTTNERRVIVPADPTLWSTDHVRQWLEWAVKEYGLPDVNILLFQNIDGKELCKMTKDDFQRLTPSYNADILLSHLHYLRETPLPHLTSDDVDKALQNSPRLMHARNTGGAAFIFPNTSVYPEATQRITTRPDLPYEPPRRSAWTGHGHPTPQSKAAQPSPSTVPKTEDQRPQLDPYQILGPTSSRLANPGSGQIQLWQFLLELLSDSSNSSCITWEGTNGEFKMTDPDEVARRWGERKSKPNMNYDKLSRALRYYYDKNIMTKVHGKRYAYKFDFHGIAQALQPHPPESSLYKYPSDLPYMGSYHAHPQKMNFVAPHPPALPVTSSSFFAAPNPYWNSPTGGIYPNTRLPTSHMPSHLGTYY
# How it was run: as §1
# ELF1 = ELF1 (Homo sapiens, UniProt P32519 1-619)
# Chain of ELF1 (P32519 whole entry): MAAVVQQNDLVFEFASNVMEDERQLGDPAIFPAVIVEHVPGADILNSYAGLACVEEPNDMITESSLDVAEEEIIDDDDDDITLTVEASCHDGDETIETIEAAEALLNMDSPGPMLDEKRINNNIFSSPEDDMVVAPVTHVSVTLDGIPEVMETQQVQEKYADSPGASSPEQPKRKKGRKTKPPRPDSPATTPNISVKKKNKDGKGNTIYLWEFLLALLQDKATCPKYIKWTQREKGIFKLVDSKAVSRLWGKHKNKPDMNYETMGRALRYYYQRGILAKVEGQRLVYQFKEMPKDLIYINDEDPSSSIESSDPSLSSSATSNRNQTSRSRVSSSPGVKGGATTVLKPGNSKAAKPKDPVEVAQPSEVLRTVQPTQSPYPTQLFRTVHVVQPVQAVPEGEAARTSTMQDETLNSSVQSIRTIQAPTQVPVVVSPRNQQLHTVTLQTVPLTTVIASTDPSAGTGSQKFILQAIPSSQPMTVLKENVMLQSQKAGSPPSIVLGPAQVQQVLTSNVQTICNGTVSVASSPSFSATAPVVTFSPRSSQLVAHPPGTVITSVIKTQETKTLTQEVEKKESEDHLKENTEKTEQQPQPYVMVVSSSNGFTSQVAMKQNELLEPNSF
# How it was run: as §1
# SPIC = target: T4, SPIC (Homo sapiens, UniProt Q8N5J4 1-248)
# T4 sequence: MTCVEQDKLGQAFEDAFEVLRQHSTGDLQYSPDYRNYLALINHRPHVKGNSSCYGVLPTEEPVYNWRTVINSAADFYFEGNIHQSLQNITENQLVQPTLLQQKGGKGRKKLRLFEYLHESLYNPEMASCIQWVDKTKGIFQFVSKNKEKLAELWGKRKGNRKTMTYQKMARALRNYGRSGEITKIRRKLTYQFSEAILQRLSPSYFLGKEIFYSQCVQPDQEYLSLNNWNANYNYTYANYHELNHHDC
# How it was run: as §1
# ELF4 = ELF4 (Homo sapiens, UniProt Q99607 1-663)
# Chain of ELF4 (Q99607 whole entry): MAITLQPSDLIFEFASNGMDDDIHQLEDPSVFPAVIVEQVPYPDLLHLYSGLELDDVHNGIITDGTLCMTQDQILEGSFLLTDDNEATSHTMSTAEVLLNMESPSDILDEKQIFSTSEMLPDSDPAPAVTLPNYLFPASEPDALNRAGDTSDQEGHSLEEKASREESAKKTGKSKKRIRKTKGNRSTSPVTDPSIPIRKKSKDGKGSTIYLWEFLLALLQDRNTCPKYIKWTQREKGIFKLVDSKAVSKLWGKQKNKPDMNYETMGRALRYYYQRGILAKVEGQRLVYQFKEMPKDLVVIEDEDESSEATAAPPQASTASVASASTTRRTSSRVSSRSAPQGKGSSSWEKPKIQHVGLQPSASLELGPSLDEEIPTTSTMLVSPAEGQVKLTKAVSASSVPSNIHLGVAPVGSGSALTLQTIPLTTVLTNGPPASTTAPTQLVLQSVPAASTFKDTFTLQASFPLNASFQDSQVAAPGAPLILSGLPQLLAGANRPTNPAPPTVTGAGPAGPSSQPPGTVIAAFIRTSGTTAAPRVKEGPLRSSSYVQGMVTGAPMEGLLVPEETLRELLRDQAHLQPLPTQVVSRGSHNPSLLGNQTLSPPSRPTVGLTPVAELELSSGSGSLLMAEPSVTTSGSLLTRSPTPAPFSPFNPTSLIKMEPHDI
# How it was run: as §1
# ELK4 = target: T5, ELK4 (Homo sapiens, UniProt P28324-2 1-405)
# T5 sequence: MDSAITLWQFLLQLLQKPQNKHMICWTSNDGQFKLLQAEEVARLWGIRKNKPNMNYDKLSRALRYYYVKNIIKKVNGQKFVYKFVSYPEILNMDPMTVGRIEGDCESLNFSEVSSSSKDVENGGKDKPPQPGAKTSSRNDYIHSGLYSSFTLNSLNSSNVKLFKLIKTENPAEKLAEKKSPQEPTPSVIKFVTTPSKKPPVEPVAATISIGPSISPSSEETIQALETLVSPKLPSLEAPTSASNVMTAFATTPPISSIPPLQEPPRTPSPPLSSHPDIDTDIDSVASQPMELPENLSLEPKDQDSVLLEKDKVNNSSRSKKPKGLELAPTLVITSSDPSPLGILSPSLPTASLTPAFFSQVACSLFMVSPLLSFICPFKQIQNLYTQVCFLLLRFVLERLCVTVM
# How it was run: as §1
# ETS2 = target: T6, ETS2 (Homo sapiens, UniProt P15036 1-469)
# T6 sequence: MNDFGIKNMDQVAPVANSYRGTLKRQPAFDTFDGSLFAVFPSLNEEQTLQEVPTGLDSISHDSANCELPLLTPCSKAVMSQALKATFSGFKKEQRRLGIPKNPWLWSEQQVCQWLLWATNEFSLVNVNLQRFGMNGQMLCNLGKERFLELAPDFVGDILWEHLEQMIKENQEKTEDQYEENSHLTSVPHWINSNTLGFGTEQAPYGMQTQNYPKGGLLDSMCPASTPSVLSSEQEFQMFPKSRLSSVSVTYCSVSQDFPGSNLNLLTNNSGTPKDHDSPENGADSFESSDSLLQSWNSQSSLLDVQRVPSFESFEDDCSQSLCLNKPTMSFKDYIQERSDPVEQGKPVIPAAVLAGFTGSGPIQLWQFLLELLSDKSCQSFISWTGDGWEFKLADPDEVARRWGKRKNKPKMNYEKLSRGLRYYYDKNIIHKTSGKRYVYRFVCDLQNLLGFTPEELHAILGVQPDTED
# How it was run: as §1
# SPDEF = target: T7, SPDEF (Homo sapiens, UniProt O95238 1-335)
# T7 sequence: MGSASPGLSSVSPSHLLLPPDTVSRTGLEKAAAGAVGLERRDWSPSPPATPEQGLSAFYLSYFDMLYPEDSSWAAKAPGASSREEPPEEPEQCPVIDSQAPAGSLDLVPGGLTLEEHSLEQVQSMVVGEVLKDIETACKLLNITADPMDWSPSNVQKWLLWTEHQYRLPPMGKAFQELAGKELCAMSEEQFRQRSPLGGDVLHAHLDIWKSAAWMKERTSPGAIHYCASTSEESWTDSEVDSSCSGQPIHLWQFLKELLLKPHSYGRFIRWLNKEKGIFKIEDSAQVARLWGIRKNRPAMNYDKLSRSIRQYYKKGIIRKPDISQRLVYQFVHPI
# How it was run: as §1
# ETV7 = target: T8, ETV7 (Homo sapiens, UniProt Q9Y603 1-341)
# T8 sequence: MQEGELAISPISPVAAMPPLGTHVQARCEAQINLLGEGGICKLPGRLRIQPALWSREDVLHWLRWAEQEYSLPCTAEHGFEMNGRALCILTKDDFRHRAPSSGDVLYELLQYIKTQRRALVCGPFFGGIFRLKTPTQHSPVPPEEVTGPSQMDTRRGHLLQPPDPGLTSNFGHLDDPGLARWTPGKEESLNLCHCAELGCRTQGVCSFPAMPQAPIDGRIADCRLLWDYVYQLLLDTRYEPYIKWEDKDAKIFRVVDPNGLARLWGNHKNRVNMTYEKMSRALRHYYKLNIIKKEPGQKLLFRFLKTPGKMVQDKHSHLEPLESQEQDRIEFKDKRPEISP
# How it was run: as §1
# ETV3 = target: T9, ETV3 (Homo sapiens, UniProt P41162-2 1-143)
# T9 sequence: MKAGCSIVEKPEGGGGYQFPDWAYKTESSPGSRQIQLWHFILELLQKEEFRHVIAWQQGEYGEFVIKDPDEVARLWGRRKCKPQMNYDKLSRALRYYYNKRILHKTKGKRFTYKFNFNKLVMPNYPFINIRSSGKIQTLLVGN
# How it was run: as §1
# EHF = target: T10, EHF (Homo sapiens, UniProt Q9NZC4 1-300)
# T10 sequence: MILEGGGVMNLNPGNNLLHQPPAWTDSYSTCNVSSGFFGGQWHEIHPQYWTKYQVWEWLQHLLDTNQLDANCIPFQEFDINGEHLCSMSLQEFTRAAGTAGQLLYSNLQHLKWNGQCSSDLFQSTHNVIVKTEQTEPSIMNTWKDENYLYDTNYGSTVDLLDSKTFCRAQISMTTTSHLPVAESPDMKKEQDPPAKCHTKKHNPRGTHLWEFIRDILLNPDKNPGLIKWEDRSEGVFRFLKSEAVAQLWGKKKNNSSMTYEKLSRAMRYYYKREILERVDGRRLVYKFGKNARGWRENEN
# How it was run: as §1
# ELK3 = target: T11, ELK3 (Homo sapiens, UniProt P41970 1-407)
# T11 sequence: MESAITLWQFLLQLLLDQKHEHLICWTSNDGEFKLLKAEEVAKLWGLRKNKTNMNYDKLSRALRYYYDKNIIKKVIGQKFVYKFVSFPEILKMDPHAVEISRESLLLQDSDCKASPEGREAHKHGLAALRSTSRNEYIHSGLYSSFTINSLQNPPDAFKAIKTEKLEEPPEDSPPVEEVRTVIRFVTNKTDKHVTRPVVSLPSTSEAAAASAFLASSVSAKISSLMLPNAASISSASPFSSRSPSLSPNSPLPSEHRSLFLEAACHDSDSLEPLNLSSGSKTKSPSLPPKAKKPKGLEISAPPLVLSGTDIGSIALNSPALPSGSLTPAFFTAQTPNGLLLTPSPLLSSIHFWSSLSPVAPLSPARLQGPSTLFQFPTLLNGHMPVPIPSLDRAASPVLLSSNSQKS
# How it was run: as §1
# ELF3 = target: T12, ELF3 (Homo sapiens, UniProt P78545 1-371)
# T12 sequence: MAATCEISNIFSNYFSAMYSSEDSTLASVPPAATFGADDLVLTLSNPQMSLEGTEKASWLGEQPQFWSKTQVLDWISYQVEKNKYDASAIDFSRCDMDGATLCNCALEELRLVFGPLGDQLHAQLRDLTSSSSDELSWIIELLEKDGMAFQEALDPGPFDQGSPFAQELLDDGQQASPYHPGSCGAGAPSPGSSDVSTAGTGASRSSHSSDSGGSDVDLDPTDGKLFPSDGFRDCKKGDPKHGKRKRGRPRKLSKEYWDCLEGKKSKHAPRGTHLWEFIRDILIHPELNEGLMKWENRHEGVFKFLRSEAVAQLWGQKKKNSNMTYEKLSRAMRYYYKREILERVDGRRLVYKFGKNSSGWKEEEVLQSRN
# How it was run: as §1
# ERF = target: T13, ERF (Homo sapiens, UniProt P50548 1-548)
# T13 sequence: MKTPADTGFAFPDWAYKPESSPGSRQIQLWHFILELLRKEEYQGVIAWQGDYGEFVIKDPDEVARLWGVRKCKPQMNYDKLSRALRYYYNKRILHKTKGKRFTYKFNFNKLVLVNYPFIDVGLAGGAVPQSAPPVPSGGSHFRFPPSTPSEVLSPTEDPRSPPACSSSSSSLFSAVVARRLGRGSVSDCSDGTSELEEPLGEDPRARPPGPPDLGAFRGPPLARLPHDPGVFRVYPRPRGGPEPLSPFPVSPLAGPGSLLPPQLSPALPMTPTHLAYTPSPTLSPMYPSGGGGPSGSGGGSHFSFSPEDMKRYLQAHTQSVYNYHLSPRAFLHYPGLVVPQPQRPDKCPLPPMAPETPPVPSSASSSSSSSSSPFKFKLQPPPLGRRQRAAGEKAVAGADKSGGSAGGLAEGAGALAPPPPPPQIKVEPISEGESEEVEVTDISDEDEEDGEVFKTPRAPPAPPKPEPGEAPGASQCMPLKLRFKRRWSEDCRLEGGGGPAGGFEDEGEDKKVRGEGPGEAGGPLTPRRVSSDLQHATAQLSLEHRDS
# How it was run: as §1
# ETV6 = ETV6 (Homo sapiens, UniProt P41212 1-452)
# Chain of ETV6 (P41212 whole entry): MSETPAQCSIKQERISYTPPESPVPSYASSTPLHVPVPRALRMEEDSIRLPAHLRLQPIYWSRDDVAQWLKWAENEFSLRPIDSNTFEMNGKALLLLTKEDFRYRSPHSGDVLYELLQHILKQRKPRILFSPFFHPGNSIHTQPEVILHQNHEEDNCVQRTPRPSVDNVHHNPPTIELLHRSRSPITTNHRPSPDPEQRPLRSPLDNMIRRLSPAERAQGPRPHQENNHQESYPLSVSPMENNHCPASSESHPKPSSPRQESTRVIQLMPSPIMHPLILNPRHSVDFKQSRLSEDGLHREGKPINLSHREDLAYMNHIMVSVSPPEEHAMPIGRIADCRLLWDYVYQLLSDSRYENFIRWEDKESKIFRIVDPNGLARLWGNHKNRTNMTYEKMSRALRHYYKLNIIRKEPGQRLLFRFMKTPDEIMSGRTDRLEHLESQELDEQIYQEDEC
# How it was run: as §1
Sequence,binding signal (ELK1),binding signal (GABPA),binding signal (ERG),binding signal (ELF1),binding signal (SPIC),binding signal (ELF4),binding signal (ELK4),binding signal (ETS2),binding signal (SPDEF),binding signal (ETV7),binding signal (ETV3),binding signal (EHF),binding signal (ELK3),binding signal (ELF3),binding signal (ERF),binding signal (ETV6)
TAAGCA,"1.02 fold enrichment (6-mer frequency, TF over GST control)","1.08 fold enrichment (6-mer frequency, TF over GST control)","1.01 fold enrichment (6-mer frequency, TF over GST control)","1.07 fold enrichment (6-mer frequency, TF over GST control)","1.08 fold enrichment (6-mer frequency, TF over GST control)","1.03 fold enrichment (6-mer frequency, TF over GST control)","1.09 fold enrichment (6-mer frequency, TF over GST control)","1.07 fold enrichment (6-mer frequency, TF over GST control)","1.06 fold enrichment (6-mer frequency, TF over GST control)","1.02 fold enrichment (6-mer frequency, TF over GST control)","1 fold enrichment (6-mer frequency, TF over GST control)",–,–,–,–,–
GATTTA,–,–,–,"1 fold enrichment (6-mer frequency, TF over GST control)","1.02 fold enrichment (6-mer frequency, TF over GST control)","1.05 fold enrichment (6-mer frequency, TF over GST control)","1.02 fold enrichment (6-mer frequency, TF over GST control)","1 fold enrichment (6-mer frequency, TF over GST control)","1.08 fold enrichment (6-mer frequency, TF over GST control)",–,–,"1.11 fold enrichment (6-mer frequency, TF over GST control)","1.08 fold enrichment (6-mer frequency, TF over GST control)","1.02 fold enrichment (6-mer frequency, TF over GST control)","1.02 fold enrichment (6-mer frequency, TF over GST control)","1.05 fold enrichment (6-mer frequency, TF over GST control)"
